From PubChem
The list is not random: actives were taken first. Their share in the collection is about 3.2%.
Vaccinia mCherry: qHTS for Stage-Specific Inhibitors of Vaccinia Orthopoxvirus: mCherry Reporter Primary qHTS. Potency, µM (doses to about 36.5 µM), for inactives: at the top dose activity change, negative = inhibition, most hits filed as inhibitors. 310,000 compounds, 0.63% hits. Vaccinia virus mCherry reporter infection, fluorescence; calls by dose curve; tested in A549 cells; note: nearly all actives have a fitted effect of over 35% in size
Vaccinia Venus: qHTS for Stage-Specific Inhibitors of Vaccinia Orthopoxvirus: Venus Reporter Primary qHTS; Potency, µM (top dose mostly 36.5 µM), for inactives: at the top dose activity change, negative = inhibition, hits mostly inhibitors; 330,000 compounds, 0.46% hits; Vaccinia virus Venus reporter expression, fluorescence; calls by dose curve; tested in A549 cells; note: nearly all actives have a fitted effect of over 30% in size
MARV entry inh: qHTS for inhibitors of binding or entry into cells for Marburg Virus; Marburg virus pseudotyped entry inhibition, cell reporter; 300,000 compounds, 1.8% hits; Potency, µM (titrated, usually from 37.8 µM), inactives show at the top dose activity change, negative = inhibition, actives largely listed as inhibitors; AID 540276, 2011; calls by dose curve; tested in HEK293 cells
Lassa entry inh: qHTS for Inhibitors of binding or entry into cells for Lassa Virus. Lassa virus pseudotype entry inhibition, cell reporter. Potency, µM (top dose mostly 37.9 µM), without a hit: at the top dose activity change, negative = inhibition, usual class: inhibitors. 300,000 compounds, 1.2% hits; calls by dose curve; tested in HEK293 cells; note: nearly all actives have a fitted effect of over 50% in size
FMDV inh: High Throughput Screening for Foot and Mouth Disease Virus Antivirals; FMDV antiviral cell-based qHTS; Potency, µM (titrated, usually from 57.9 µM), for inactives: top-dose activity change, negative = inhibition, actives largely listed as inhibitors; 410,000 compounds, 1.2% hits; calls by dose curve; tested in HEK293T cells; note: read-out not given here; nearly all actives have a fitted effect of over 45% in size
An asterisk follows results filed as active; i = inactive; ? = inconclusive; . = no result shown; ! = a repeat was not active; [ ] = dose if it differs, or a comment. % is set by controls: 0 for no effect and ±100 for the full control effect; potency is the fitted concentration of half-maximal effect.

SMILES	Vaccinia mCherry	Vaccinia Venus	MARV entry inh	Lassa entry inh	FMDV inh
CCOc1ccc(CCNC(=O)CCc2nnc3ccc(N4CCCCC4)nn23)cc1OCC	-24.7%	-7.6%	.	.	-15.1%
c1ccc2nc(-c3nc4ccccc4o3)ccc2c1	.	.	?	2.31µM*	-92.9%
Cc1ccc(S(=O)(=O)N2CCCCC2)cc1NC(=O)CSc1ncnc2ccccc12	11.2µM*	?	?	?	-16.2%
COC1C(O)C(C)OC(OC2CCC3(C)C(CCC4C3C(O)CC3(C)C(C5=CC(=O)OC5)CCC43O)C2)C1O (configuration not stated)	0.251µM*	0.355µM*	?	?	-20.8%
O=C(NC(=S)NCc1ccccc1)c1ccccc1	i	-11.8%	-13.7%[46.1 µM]	?	34.6%
COc1ccc(/C=N/NC(=O)c2ccncc2)cc1CN1CCOCC1	i	-4.5%	-22.2%[14.2 µM]	-21.6%	-13.0%
CCOc1ccc(NC(=O)C[n+]2ccc(N(C)C)cc2)cc1	-24.8%	-24.1%	-5.4%	1.2%	-28.3%
COc1ccc2c(=O)c(C(=O)NCCc3ccc(OC)c(OC)c3)c[nH]c2c1	.	.	7.3µM*	?	?
CC(C)C(=O)N1CCN(c2ccc(NC(=O)c3ccc4c(c3)OCCO4)cc2Cl)CC1	.	.	6.51µM*	25.9µM*	11.2µM*
COc1ccc2c(c1)-c1nc(-n3ncc(C(=O)NC(C)(C)CO)c3C3CC3)ncc1CC2	-17.5%	-1.4%	.	.	-19.7%
CC1CCN(c2nc(-c3cccnc3)nc3scc(-c4ccccc4)c23)CC1	.	.	.	.	-4.2%
CN(C)c1ccc(C(=C2C=CC(=[N+](C)C)C=C2)c2ccc(N(C)C)cc2)cc1	234.8%	10µM*	.	.	17.8µM*
O=C(Nc1nc(-c2ccccc2)cs1)c1ccc2c(=O)n3c(nc2c1)CCCCC3	.	.	-7.6%	.	15.8µM*
O/N=C(/C[n+]1ccsc1)c1ccc(I)cc1	-7.1%	?	.	.	.
COc1ccccc1/C=C/c1nc2ccccc2s1	14.2%	-10.3%	.	.	.
Cc1ccc(NC2=Nc3ccccc3CC2)cc1	.	-17.6%	7.94µM*	?	-41.3%
O[Si](CCCN1CCCCC1)(c1ccc(F)cc1)C1CCCCC1 (configuration not stated)	-22.3%	-14.5%	2.82µM*	5.17µM*	?
COC1C(O)C(OC2CC[C@]3(C=O)C4C(OC(C)=O)C[C@@]5(C)C(C6=CC(=O)OC6)CC[C@]5(O)C4CC[C@]3(O)C2)OC(C)C1OC(C)=O (some centres not stated)	-7.5%	-3.8%	.	.	-8.2%
CC1CCN(CCCNC(=O)c2ccc(CSCc3cccc(Cl)c3)o2)CC1	.	.	11.6µM*	-17.8%	-26.9%
O=C1c2ccccc2C(=O)c2c1cccc2-n1nnc2ccccc21	-16.1%[7.34 µM]	-10.9%[7.34 µM]	3.1%[46.1 µM]	8.2%	-15.4%
COc1ccc(OC)c(CCNC(=O)c2ccc3c(c2)N(Cc2ccc(F)cc2)CCS3)c1	.	.	.	.	-11.4%
O=C1C=C(Nc2cccnc2)c2ccccc2C1=O	?	10µM*	?	?	?
COc1ccccc1-n1c(=O)oc2ccc(Cl)cc2c1=O	.	12.6µM*	?	?	0.0%
CCCCn1c(NC(=O)c2ccccc2)c(C#N)c2nc3ccccc3nc21	-1.6%	-13.2%	?	?	.
CCOC(=O)c1c(-c2ccccc2)oc2ccc(O)c(CN(C)C)c12	.	.	?	-28.9%	0.0%
SMILES	Vaccinia mCherry	Vaccinia Venus	MARV entry inh	Lassa entry inh	FMDV inh
COc1ccc(CN(C(=O)CSc2nnc(-c3ccccc3C)o2)c2ccc(F)cc2)cc1	.	-10.0%	?	-16.9%	?
Oc1ccc(CN2CCN(c3ccccc3)CC2)c2cccnc12	-27.3%	-22.4%	?	?	-21.5%
C=CC[C@H](CC(=O)N(CCO)Cc1ccccc1)C(=O)NC[C@@H](OC(=O)[C@@H](CC=C)Cc1ccc(F)cc1)c1ccccc1	-5.4%	?	.	.	?
O=C(C1CCN(S(=O)(=O)c2cccc3nonc23)CC1)N1CCN(c2cccc(Cl)c2)CC1	-11.7%	-6.9%	.	?	-12.6%
CC1=Nc2ccccc2/C1=C/c1sc(=N)n(-c2nccs2)c1O	-19.5%[1.46 µM]	?	10µM*	10µM*	?
CSc1ccc(/C=C/c2ccc3cccc(O)c3n2)cc1	-23.2%	5.2%	2.51µM*	?	-59.2%
CCCCN(CC)c1nc(-c2ccncc2)nc2ccccc12	-28.0%	-26.4%	?	0.4%	25.1µM*
COc1ccc2[nH]c(=O)c(CN(CCO)S(=O)(=O)c3c(C)ccc4nsnc34)cc2c1	.	.	11.0%	0.4%	-12.2%
CCCCc1ccc(N/C(N)=N/c2nc(C)cc(C)n2)cc1	?	?	?	?	25.1µM*
O=C(Nc1ccc(NC(=O)c2cccs2)cc1)c1cccs1	-5.4%	0.7%	?	22.4%[46.1 µM]	34.5%
CC(=O)Nc1cccc(-c2csc(N)n2)c1	-6.3%	-17.8%	.	.	15.2%
Cc1sc2ncnc(Nc3ccccc3)c2c1C	?	?	-17.1%	-1.7%	-5.2%
CC(=O)O[C@H]1C[C@@H]2OC3C=C(C)CCC3(C)[C@@]1(C)[C@@]21CO1 (some centres not stated)	.	.	0.447µM*	.	.
COc1ccc(-c2noc(CN(C(=O)Cc3ccc(C)cc3)C(C)C)n2)cc1	-15.3%	-5.6%	?	?	?
CCN(CC)C(=O)CSc1nc(-c2cccs2)cc(-c2cccs2)c1C#N	.	.	?	18.3µM*	0.0%
Cn1c(=O)c2c(ncn2CC(=O)Nc2nc(-c3ccccc3Cl)cs2)n(C)c1=O	.	.	?	?	12.6µM*
O=C(Nc1nonc1NC(=O)c1cccs1)c1cccs1	?	?	?	8.91µM*	?
Cc1ccc([C@H]2C[C@H](O)[C@@H](n3cc(-c4ccc(F)cc4)nn3)CN2Cc2cccs2)cc1	?	?	.	?	-14.0%
CCCN(CCC)C(=O)CSc1nc2n[nH]c(C)c2c(=N)n1-c1ccc(OCC)cc1	.	?	?	11.2µM*	-24.6%
COc1cc(/C=N/NC(=O)CN(CCc2ccccc2)S(=O)(=O)c2ccc(NC(C)=O)cc2)cc(OC)c1OC	i	-16.2%	-9.7%	18.4µM*	?
COc1cccc(/C=N/Nc2ncnc(Cl)c2N)c1O	3.55µM*	5.01µM*	2.51µM*	3.66µM*	-9.8%
CN1CCN(c2ccc(Nc3ccnc4cc(Cl)ccc34)cc2)CC1	?	?	?	2.51µM*	-14.6%
